# Bioassay records from PubChem BioAssay.
# UHRF1 binding: blocks human UHRF1 binding to methylated DNA; AID 687016; actives 0.75% (n = 370,000); inhibition, % at 4.4 µM; UHRF1 binding to methylated oligo, TR-FRET; Q96T88; in the data active means inhibition above about 21%;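 further: UHRF1 SRA domain binding a hemimethylated CpG hairpin DNA probe; 0% = median of test compound wells and 100% = reference inhibitor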
# MBD2 inh: MBD2-methylated oligo binding inhibition. inhibition, % at 4.4 µM. TR-FRET, MBD2 binding to methylated oligonucleotide. actives 0.31% (n = 370,000). Q9UBB5. AID 686964; in the data active means inhibition above about 13%
# Rin1 Abl inh: human Rin1-Abl interaction inhibition. P00519+Q13671. TR-FRET Rin1/Abl binding, biochemical. AID 588664. inhibition, % at 7.35 µM. actives 0.4% (n = 360,000); in the data active means inhibition above about 5%, passing the limit was not always enough
# LEDGF integ inh: blocks HIV-1 LEDGF/p75-dependent DNA integration; TR-FRET IN-LEDGF/p75 DNA integration, Eu/Cy5; actives 0.64% (n = 370,000); inhibition, % at 3.7 µM;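 active means inhibition above the screen-wide mean plus 3 SD, cut at about 13% in these data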;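 further: signal is the Cy5 over europium emission ratio at 671 and 618 nm; 0% = plate median of compound wells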
# Neddyl block: blocks human cullin neddylation | P61081+Q13564 | TR-FRET cullin neddylation, biochemical | calls only at 25 µM | actives 0.58% (n = 360,000) | AID 651699; in the data active means inhibition above about 36%
# Target sequence (P61081 whole entry, looked up): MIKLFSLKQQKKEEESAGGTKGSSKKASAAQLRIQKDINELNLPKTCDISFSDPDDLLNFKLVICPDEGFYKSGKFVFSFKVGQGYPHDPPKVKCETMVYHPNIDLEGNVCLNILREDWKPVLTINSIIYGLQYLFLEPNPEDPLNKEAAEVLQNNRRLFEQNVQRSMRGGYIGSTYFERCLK
# Target sequence (Q13564 whole entry, looked up): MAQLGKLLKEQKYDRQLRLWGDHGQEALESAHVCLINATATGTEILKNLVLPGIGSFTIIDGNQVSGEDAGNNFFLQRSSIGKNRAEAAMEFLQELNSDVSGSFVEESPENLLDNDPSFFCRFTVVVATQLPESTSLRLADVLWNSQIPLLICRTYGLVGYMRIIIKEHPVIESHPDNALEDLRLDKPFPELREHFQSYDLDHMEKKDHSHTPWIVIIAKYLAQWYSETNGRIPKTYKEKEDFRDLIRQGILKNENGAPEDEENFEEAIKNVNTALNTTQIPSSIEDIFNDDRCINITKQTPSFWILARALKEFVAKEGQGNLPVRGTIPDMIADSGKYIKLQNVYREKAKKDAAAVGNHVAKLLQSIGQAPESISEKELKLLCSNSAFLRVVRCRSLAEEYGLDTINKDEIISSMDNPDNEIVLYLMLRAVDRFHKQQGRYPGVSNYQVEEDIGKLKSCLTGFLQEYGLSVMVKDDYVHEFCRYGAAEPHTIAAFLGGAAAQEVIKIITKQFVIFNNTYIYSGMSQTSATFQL
# proKLK7 act: activators of human kallikrein-7 zymogen | P49862 | purified proKLK7, EDANS-DABCYL substrate fluorescence; 100% is mature enzyme control, 0% vehicle | activation, % at 7 µM | actives 0.9% (n = 370,000);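 active means activation above the mean of all tested compounds plus 3 SD, computed per campaign excluding outliers beyond control limits, cut at about 13% in these data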
# * marks the source's active call; other numbers are inactive results; i = inactive; / = not tested or not shown; + = active, no number. A selection: hits, their analogues and other compounds. The true share with any hit is near 3.1%.
SMILES,UHRF1 binding,MBD2 inh,Rin1 Abl inh,LEDGF integ inh,Neddyl block,proKLK7 act
c1nc2sc3c(c2c2nnnn12)CCCC3,-1,4,0,-2,i,-1
O=C(O)c1ccc([N+](=O)[O-])c(CS(=O)(=O)c2ccc(Cl)cc2)c1,3,1,-2,-4,i,1
OCCNc1ncnc2c1ncn2[C@H]1CN(Cc2cccs2)C[C@@H](CO)O1,26*,2,4,2,i,0
O=C(NCCN1CCN(c2ccccc2F)CC1)c1cccn2c(=O)c3ccccc3nc12,1,-7,1,3,+,-2
CC(=O)Nc1cc(-c2ccc(N3CCN(C)CC3)cc2)cn2c(-c3ccc(S(C)(=O)=O)cc3)cnc12,25*,2,-6,1,i,3
CCOc1ccc(C2C(C#N)=C(N)Oc3cc(O)ccc32)cc1OCC (stereo not drawn),2,0,2,-3,i,0
Cc1ccccc1N1CCN(C2CCCN(C(=O)c3csc(C(C)C)n3)C2)CC1 (stereo not drawn),1,0,1,15*,i,0
COc1ccc2[nH]c(=O)c(CN(C(C)=O)c3ccc(C)c(C)c3)cc2c1,-3,2,-4,-5,i,0
CNc1ncnc2c1ncn2[C@H]1CN(Cc2cccnc2)C[C@@H](CO)O1,-2,4,5,-1,i,0
O=c1oc2c(O)c(O)cc3c(=O)oc4c(O)c(O)cc1c4c23,/,/,61*,/,i,/
CCOC(=O)C1=C(C)NC2=C(C(=O)CCC2)C1c1ccc(N(C)C)cc1 (stereo not drawn),-1,-1,1,2,i,0
COc1cccc(N/N=C/c2cccc(Br)c2O)c1,-2,3,-2,-3,i,0
N=c1n(CC(=O)c2cccs2)c2ccccc2n1Cc1ccccc1,25*,0,-2,-4,i,0
O=C(CCSCc1ccc(Cl)cc1)NCc1ccco1,-2,-4,-1,-1,i,0
O=C1Nc2ccccc2Nc2ccccc21,23*,6,-1,-2,i,0
Cn1c(SC2CCCC2)nnc1-c1ccco1,0,1,/,-4,/,-1
CCCCc1cc(=O)oc2cc(C)cc(OC(C)C(=O)NCc3ccccn3)c12 (stereo not drawn),-2,5,-2,-3,/,-6
O=C(COC(=O)c1ccccc1O)Nc1cc(S(=O)(=O)N2CCCCCC2)ccc1Cl,4,6,1,1,+,0
COc1ccccc1CC(=O)NNC(=O)c1cccs1,-2,-1,0,-2,i,0
Cc1ccc(C)c(S(=O)(=O)NCCC(=O)N2CCCC(C(N)=O)C2)c1 (stereo not drawn),-1,-11,2,0,i,0
Nc1nc2c(ncn2[C@@H]2O[C@H](C(=O)N[C@H](Cc3ccccc3)C(=O)NC3CCCCC3)[C@@H](O)[C@H]2O)c(=O)[nH]1,2,0,/,-3,/,1
CC(=O)NC1C(=O)N(CCN2CCOCC2)c2ccc(Cl)cc21 (stereo not drawn),-2,2,-1,16*,i,-1
CCOC(=O)COc1c(C=O)cc(Br)cc1OC,28*,1,-1,0,i,-3
OCC(Cc1ccccc1)Nc1c2ccccc2nc2ccccc12 (stereo not drawn),-10,-2,-9,0,+,-2
COC(=O)C[C@@H]1CC[C@@H](NC(=O)NC2CCCC2)[C@@H](CO)O1,-1,1,/,0,i,0
SMILES,UHRF1 binding,MBD2 inh,Rin1 Abl inh,LEDGF integ inh,Neddyl block,proKLK7 act
Nc1nc(N)c2cc(CNc3ccc(Cl)c(Cl)c3)ccc2n1,22*,12,0,-2,i,1
O=C(CSc1nnnn1C1CCCC1)N1CCCc2ccccc21,29*,10,3,6,i,0
Cc1cccc(-c2nnc(SCc3cccc4ccccc34)n2-c2ccc(Cl)cc2)c1,2,6,/,0,/,0
Cc1ccc(/C(N)=N/OC(=O)Cc2cccc3ccccc23)cc1,24*,6,-2,0,i,0
CCOc1ccc(-n2nnc3c(=O)n(C/C=C/c4ccccc4)cnc32)cc1,23*,-1,1,1,i,1
Nc1nc(N)nc(-c2ccc(Cl)cc2)n1,-1,1,0,-4,i,0
